Each structure is given as a SMILES string. The whole screen tested about 1,200 compounds, of which about 130 (11%) were called active. A selection follows. Unmarked numbers belong to inactive results. No stated cut-off is given here; in the data, active means activation above about 120%; inactive means the rest.

The nature of the experiment: NF-kB reporter activators in human cells, counter-screen for STAT3 activator project (AID 1309).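 Further: reporter induced by TNF-alpha stimulation; 100% = median of stimulated DMSO wells and 0% = no signal.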 Conditions: NF-kappaB reporter activation, at 5.7 µM, hits give high values.
Take `Cc1cccc(N(CC(=O)N=Nc2c(O)[nH]c3ccccc23)S(C)(=O)=O)c1C`: the activation (% of control) was 103%.

Take `COCCCNc1nc2c(-c3cccc(C(F)(F)F)c3)nnn2c2ccccc12`: the activation (% of control) is 109%.

As to `Cc1nc(N=C(N)N)nc2c(C)cccc12`, the activation (% of control) was 110%.

For `Oc1c(C=Nc2cccc3nsnc23)ccc2ccccc12`, the activation (% of control) was 96.6%.

On to `COc1ccc(NC(=O)ON=C2c3ccccc3-c3ccccc32)cc1`, for which the activation (% of control) is 108%.

As to `C=CCCC(=O)Nc1nc(C)c(-c2csc(Nc3ccc(Cl)cc3)n2)s1`, the activation (% of control) is 107%.

For `O=C(Nc1cc(C(F)(F)F)ccc1Cl)c1cc(C2CC2)on1`, the activation (% of control) is 100%.

For `c1ccc(-c2cn3c(n2)CCc2ccc4cccnc4c2-3)cc1`, the activation (% of control) is 106%.

As to `COC(=O)c1[nH]c2cccc(C)c2c1NC(=O)CN1CCCc2ccccc21`, the activation (% of control) was 96.7%.

Turning to `Fc1ccc2nc(-c3ccccc3)nc(SCc3nnc(-c4ccccc4)o3)c2c1`, the activation (% of control) was 106%.

As for `COC(=O)c1[nH]c2ccccc2c1NS(=O)(=O)c1ccc(OC)cc1OC`, the activation (% of control) was 104%.

Take `O=C(NCc1ccco1)c1cccn2c(=O)c3c4c(sc3nc12)CCCC4`: the activation (% of control) was 106%.

With `COc1cccc(/C=C(/CC(=O)Nc2ccc(N3CCOCC3)cc2)c2nc3ccccc3s2)c1`, the activation (% of control) was 114%.

With `COc1ccccc1N1CCN(C(=O)c2cc3c(-c4ccc(Cl)cc4)nn(C)c3s2)CC1`, the activation (% of control) is 101%.

On to `O=C(C1CCN(S(=O)(=O)Cc2ccccc2)CC1)N1CCCc2ccccc21`, for which the activation (% of control) was 108%.

With `Oc1cccc(C2c3[nH]c4ccccc4c3CCN2Cc2cnn(-c3ccccc3)c2)c1` (stereo not given), the activation (% of control) was 105%.

For the compound `CCSc1nnc(-c2cc3c(s2)-c2ccccc2CC3)o1`, the activation (% of control) was 118%.

In the case of `NC(=O)CSc1c[nH]c2ccccc12`, the activation (% of control) is 102%.

`OC(COc1ccc2ccccc2c1)CN1CCOCC1` (stereo not given): the activation (% of control) was 107%.

On to `CCOC(=O)CN(C)Cc1c[nH]c2ccccc12`, for which the activation (% of control) is 105%.

Regarding `O=[N+]([O-])c1ccc(N2CCN(S(=O)(=O)c3ccc4ccccc4c3)CC2)cc1NCc1ccco1`, the activation (% of control) was 105%.

For the compound `CN1CCN(c2ccc([N+](=O)[O-])c(Sc3nc4ccccc4[nH]3)c2)CC1`, the activation (% of control) was 102%.

On to `Cn1nc(-c2ccc(Cl)cc2)c2cc(C(=O)NCc3ccco3)sc21`, for which the activation (% of control) is 104%.

`Cn1cccc1C(=O)Nc1nccs1`: the activation (% of control) was 111%.

As for `C/C(=N\c1nc2ccccc2n1C)c1cc(Cl)ccc1O`, the activation (% of control) is 99.6%.

For the compound `CCCCC(=O)Nc1nc(C)c(-c2csc(Nc3ccc(Cl)cc3)n2)s1`, the activation (% of control) is 101%.

On to `COc1ccc(Cl)cc1NC(=O)c1oc(C)nc1C`, for which the activation (% of control) is 108%.

`C=CCn1c(-c2ccccc2OCC)n[nH]c1=S`: the activation (% of control) was 115%.

Regarding `CC(C)CNC(=O)COC(=O)/C=C/c1ccccc1[N+](=O)[O-]`, the activation (% of control) is 97.8%.

For `CN1C(=O)/C(=C\c2cc(Br)cs2)c2ccccc21`, the activation (% of control) was 120%.

In the case of `COc1cc(OC)cc(C(=O)N[C@H](C(=O)Nc2nc3ccccc3[nH]2)C(C)C)c1`, the activation (% of control) is 138% (active).

With `C/C(=N\NC(=O)CNc1cccc2ccccc12)c1ccc(Br)s1`, the activation (% of control) was 103%.

Turning to `Cc1nc2ccccc2cc1O`, the activation (% of control) was 98%.

As to `COc1ccc(C)cc1NC(=O)c1[nH]c(C)c(C(C)=O)c1C`, the activation (% of control) was 99.2%.

Consider `COc1cc(NS(=O)(=O)c2ccc(N/C=C(\C=O)c3nc4cc(Cl)ccc4o3)cc2)nc(OC)n1`, for which the activation (% of control) is 104%.

Take `CCOc1ccc(C2c3[nH]c4ccccc4c3CCN2Cc2cn(CC)nc2C)cc1` (stereo not given): the activation (% of control) was 111%.

On to `CSc1nc2sc3c(c2c(=O)[nH]1)CCc1ccccc1-3`, for which the activation (% of control) is 108%.

Regarding `Cc1ccc(/C=N/NC(=O)COc2ccccc2-c2ccccc2)cc1`, the activation (% of control) was 155% (active).

As to `Cc1ccc(N=Nc2c(C)[nH]n(-c3ccccc3)c2=O)cc1`, the activation (% of control) was 106%.

On to `COc1ccc(/C=N/Nc2ncnc3sc4c(c23)CCCC4)cc1O`, for which the activation (% of control) is 110%.

As for `COc1ccccc1-c1nnc(NC(=O)c2ccc3ncsc3c2)o1`, the activation (% of control) was 127% (active).

As to `COc1ccccc1-c1nnc(SCC(=O)N2CC(C)CC(C)C2)o1` (stereo not given), the activation (% of control) is 101%.

`CSCCC(NC(=O)c1ccco1)C(=O)OCC(=O)Nc1ncc(Cl)c(C)c1Cl` (stereo not given): the activation (% of control) is 97.1%.

Consider `CCOC(=O)C1CCN(c2ncnc3c2oc2ccc(Br)cc23)CC1`, for which the activation (% of control) is 102%.

As for `O=c1[nH]c(CSc2ncc(-c3ccc(F)cc3)n2Cc2ccco2)nc2ccccc12`, the activation (% of control) was 107%.

Take `O=C1CCCN1CCCNc1ncnc2c1[nH]c1ccccc12`: the activation (% of control) is 100%.

As to `COC(=O)c1[nH]c2ccccc2c1NC(=O)CN1CCCc2ccccc21`, the activation (% of control) is 106%.

As for `N#Cc1ccccc1NC(=O)COc1c(Br)cc(Br)c2cccnc12`, the activation (% of control) was 107%.

Consider `Cc1ccc(-c2cc(C(=O)Nc3nn[nH]n3)c3ccccc3n2)c(C)c1`, for which the activation (% of control) was 99.3%.

As for `Cc1csc2ncc(C(=O)N(Cc3ccccc3)c3ccccn3)c(=O)n12`, the activation (% of control) was 103%.

Turning to `CCCS(=O)(=O)Nc1c(C(=O)O)[nH]c2ccccc12`, the activation (% of control) is 103%.

Consider `COc1ccc(-c2c3c(=O)n(C)c(=O)n(C)c3cn2-c2cccc(OC)c2)cc1`, for which the activation (% of control) is 103%.

For `COc1nc(N=C(N)N)nc2c(C)cccc12`, the activation (% of control) was 109%.

Turning to `Oc1cccc2ccc(/C=C/c3ccc(Br)s3)nc12`, the activation (% of control) was 122% (active).

As for `COc1ccc(C2c3[nH]c4ccccc4c3CCN2CCCn2cccn2)cc1C` (stereo not given), the activation (% of control) is 102%.

Regarding `CCOC(=O)c1c(-c2cccc(C)c2)csc1NC(=O)c1c(-c2ccccc2)noc1C`, the activation (% of control) is 71.3%.

With `O=C(O)CSCc1nc2ccccc2s1`, the activation (% of control) was 112%.

As to `CCOC(=O)N1CCN(CC(=O)Nc2cc(C)nn2-c2nc3ccccc3s2)CC1`, the activation (% of control) was 106%.

With `O=C(O)CS/C(=C\c1ccc(F)cc1)c1nc2ccccc2s1`, the activation (% of control) is 116%.

`COc1ccc([N+](=O)[O-])cc1C1NN=C(c2cccc3ccccc23)S1` (stereo not given): the activation (% of control) is 114%.

In the case of `CSc1nc(N(C)NC(=O)c2cccc(C)c2)c2ccccc2n1`, the activation (% of control) was 159% (active).

Take `COc1cccc(NC(=S)C(C#N)=C2N(C)c3ccccc3N2C)c1`: the activation (% of control) is 94.8%.

`Cc1ccc(C2=NN(C)c3nc4ccccc4n3C2)cc1`: the activation (% of control) is 112%.

As to `Cc1ccc(Nc2nc(-c3sc(NC(=O)c4ccccc4)nc3C)cs2)cc1`, the activation (% of control) was 102%.

For `N#Cc1c(C(F)(F)F)cc(-c2ccc(Cl)cc2)nc1SCC(=O)O`, the activation (% of control) is 107%.

For `Cc1ccc(OCc2nnc(SC3CCc4ccccc4C3=O)n2C)cc1` (stereo not given), the activation (% of control) is 111%.

With `Cc1cccc(C(=O)Nc2nnc(Cc3c[nH]c4ccccc34)s2)c1`, the activation (% of control) was 101%.

Take `Cc1ccc(S(=O)(=O)Nc2nc3ccccc3nc2N2CCc3ccccc3C2)cc1`: the activation (% of control) was 107%.

Turning to `Cc1ccc(NC(=O)c2cc([N+](=O)[O-])ccc2Cl)c(O)c1`, the activation (% of control) is 107%.

For `CC(=O)Nc1ccc(NC(=O)COc2ccccc2C(=O)Nc2cccc(Cl)c2Cl)cc1`, the activation (% of control) is 102%.

With `CCn1c(SCC(=O)N/N=C/C=C/c2ccccc2[N+](=O)[O-])nnc1-c1ccccc1`, the activation (% of control) was 101%.

`CCNCc1cc2cc(C)ccc2[nH]c1=O`: the activation (% of control) is 101%.

On to `O=C(Cc1c[nH]c2ccccc12)OCCOC(=O)Cc1c[nH]c2ccccc12`, for which the activation (% of control) was 99.2%.

For `COc1ccccc1C1C2=C(COC2=O)Nc2cc3c(cc21)OCO3` (stereo not given), the activation (% of control) was 166% (active).

Regarding `Cc1cccc(C(=O)N2CCc3c([nH]c4ccccc34)C2CC(C)C)n1` (stereo not given), the activation (% of control) is 110%.

These data come from PubChem BioAssay AID1309 (The Scripps Research Institute Molecular Screening Center, 2008).
